Source: PubChem
The list is not random: actives were taken first. Their share in the collection is about 1.6%.
VCAM1 TNFa inh – inhibitors of TNFa-induced VCAM1 expression, primary screen, imaging, HUVEC, TNFa stimulus, immunofluorescence; HUVEC TNFa-induced VCAM-1 immunofluorescence, high-content imaging; inhibition, % at 2 µM; actives 0.48% (n = 95,000); AID 802, 2007;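 active = inhibition above the batch mean plus 3 SD, with images confirmed as a hit by eye, cut at about 37% in these data; inconclusive = inhibition above that limit but hit not confirmed in images; inactive = inhibition not above that limit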;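 also: 0% = TNF-stimulated DMSO wells and 100% = unstimulated control wells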
HUVEC tox TNFa – cytotoxicity in TNFa-stimulated HUVEC, primary screen, cytotoxicity control for VCAM1 expression modulator project, imaging, Hoechst nuclei count | HUVEC TNFalpha-stimulated, Hoechst cell count | cell count reduction, % at 2 µM | actives 0.17% (n = 93,000) | AID 848, 2007;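 active = cell count reduction exceeding the screen mean by over 5 SD, scaled to untreated wells per plate, cut at about 78% in these data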;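 also: cells counted after 24 h of TNF alpha exposure following the 1 h pretreatment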
E-sel TNF inh – E-selectin induction blockers in HUVEC – imaging, immunofluorescence, high content, primary screen; actives 0.71% (n = 120,000); HUVEC TNFa-induced E-selectin immunofluorescence; inhibition, % at 2 µM; AID 1246, 2008;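 active = inhibition above the batch mean plus 3 SD, and confirmed as a hit on visual image review, cut at about 43% in these data; inconclusive = passes the inhibition cutoff but fails visual image review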;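 also: 0% = TNF-stimulated DMSO wells and 100% = unstimulated control wells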
S1P2 agonist – S1P2 receptor agonists, primary screen, cell-based | AID 729, 2007 | Sphingosine 1-phosphate receptor 2 (Homo sapiens), O95136 | S1P2-expressing cell line, agonist reporter read-out | actives 0.46% (n = 97,000) | activation, % at 4.5 µM; in the data active = activation above about 16%;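 also: 0% = vehicle low control and 100% = maximal reference agonist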
Target sequence (O95136 whole entry, looked up): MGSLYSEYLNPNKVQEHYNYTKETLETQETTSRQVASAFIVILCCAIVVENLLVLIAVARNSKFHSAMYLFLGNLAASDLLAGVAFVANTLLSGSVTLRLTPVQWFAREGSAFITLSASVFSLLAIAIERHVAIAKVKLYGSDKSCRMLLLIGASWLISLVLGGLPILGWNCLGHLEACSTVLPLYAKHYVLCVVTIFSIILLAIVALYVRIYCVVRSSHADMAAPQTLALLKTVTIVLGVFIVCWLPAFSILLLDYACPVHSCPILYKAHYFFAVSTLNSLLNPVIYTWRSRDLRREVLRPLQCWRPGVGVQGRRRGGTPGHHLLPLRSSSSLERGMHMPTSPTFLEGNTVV
cytoskel mod – modifiers of F-actin cytoskeleton organization, primary screen, imaging, HUVEC, phalloidin staining, high-content imaging | HUVEC TNFa F-actin phalloidin imaging | AID 836, 2007 | inhibition, % at 2 µM | actives 0.18% (n = 91,000);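 active = inhibition above the batch mean plus 3 SD and confirmed as a hit by visual image inspection, cut at about 30% in these data, passing the limit was not always enough; inconclusive = above the inhibition threshold but rejected on visual inspection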
S1P2 blocker – human S1P2 receptor antagonists, primary screen, cell-based; Sphingosine 1-phosphate receptor 2 (Homo sapiens), O95136; cell-based S1P2 antagonist assay, inhibition at 5 uM; inhibition, % at 5 µM; actives 0.21% (n = 97,000); AID 736, 2007; in the data active = inhibition above about 45%;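 also: CRE beta-lactamase reporter cells expressing human S1P2 stimulated with S1P; 0% = agonist at EC80 alone and 100% = agonist plus reference antagonist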
* marks the source's active call; other numbers are inactive results; ? = inconclusive; . = no result shown.

SMILES | VCAM1 TNFa inh | HUVEC tox TNFa | E-sel TNF inh | S1P2 agonist | cytoskel mod | S1P2 blocker
Cc1cccc2c(CC(=O)O)noc12 | . | . | -10.2 | . | . | .
CCOc1ccc2[nH]c3c(N4CCN(c5ccccn5)CC4)ncnc3c2c1 | 1.5 | -20.0 | 10.7 | -7.9 | 50.3 | 1.4
CCOc1ccc(NC(=O)COC(=O)C23CC4CC(CC(C4)C2)C3)c([N+](=O)[O-])c1 | . | . | 94.8* | . | . | .
Cc1cc(=O)oc2cc(OCC(=O)OCC(=O)NCc3ccc4c(c3)OCO4)ccc12 | -8.7 | -7.2 | 70.8* | -4.7 | 8.4 | 21.0
Cc1cc(-n2c(C)cc(C(=O)CN3C(=O)NC4(CCCCC4)C3=O)c2C)no1 | -45.9 | 89.8* | 11.1 | -1.1 | 0.3 | 8.9
O=c1ccn(-c2cccc(C(F)(F)F)c2)nc1-c1ccn(-c2ccccc2)n1 | 2.7 | -21.3 | -3.2 | 25.2* | 43.9 | -26.9
COc1cc2[nH]c(=O)n(CCCCCC(=O)NCCCN3CCCC3=O)c(=O)c2cc1OC | 4.5 | 4.4 | -14.6 | -2.1 | 2.7 | 1.7
COc1ccc(CC(=O)OCc2cc3ccc(C)cc3[nH]c2=O)cc1 | 92.8* | 70.6 | . | -2.1 | -27.6 | -10.1
CCOc1ccc(OCCSc2nc3ccccc3[nH]2)cc1 | 5.6 | 3.7 | 24.3 | -4.0 | 1.3 | -2.9
Cn1c(NC(=O)c2ccccc2)cc(=O)n(C)c1=O | 4.5 | -10.0 | . | -2.8 | 3.6 | -12.8
CCS(=O)(=O)N1CCN(c2ccc([N+](=O)[O-])c(N3CCOCC3)c2)CC1 | . | . | 96.9* | . | . | .
CCC(=O)Nc1cccc(NC(=O)c2cc3ccccc3o2)c1 | 86.1* | 86.8* | . | -1.4 | -56.3 | -4.7
CCCOC(=O)c1ccc(-c2c(C)noc2-c2ccc(OC)cc2O)o1 | 9.6 | 0.4 | -4.5 | -0.1 | 3.4 | -5.5
Cc1ncc(N=Nc2ccc(F)cc2)c(-c2ccc(Cl)cc2)n1 | -8.2 | -4.0 | 8.1 | -2.9 | 16.2 | 19.6
C(#CC12CC3CC(CC(C3)C1)C2)CN1CCOCC1 | . | . | -6.5 | . | . | .
O=C(/C=C/Nc1cccc(C(F)(F)F)c1)c1ccc(Oc2ncccn2)cc1 | -27.4 | -37.6 | 64.2* | -0.3 | 3.8 | 8.7
Cc1cccnc1Nc1nc(-c2ccccn2)cs1 | 94.4* | 72.7 | 19.0 | 0.0 | -4.1 | 11.6
CC12CCC3(CO)COC(c4ccccc4O1)C2C3 (stereo unspecified) | . | . | 55.2* | . | . | .
COc1cc(NC(=O)CN2CCC(C)CC2)c(C)cc1[N+](=O)[O-] | . | . | 83.0* | . | . | .
CCCn1c(NCc2c[nH]c3ccccc23)nc2ccccc21 | -12.4 | 3.6 | 45.2 | 21.5* | . | -30.6
Nc1nc(SCc2ccc(F)cc2)ns1 | . | . | -24.8 | . | . | .
O=C(COc1ncnc2cc([N+](=O)[O-])ccc12)NCc1ccc2c(c1)OCO2 | -17.0 | -5.2 | -21.0 | -6.3 | -1.0 | 5.2
COCCn1c(N)c(C#N)c2nc3ccccc3nc21 | 16.7 | 3.2 | 6.7 | 3.2 | -4.1 | -6.0
O=c1n(Cc2ccccc2F)c2ccccc2n1Cc1ccccc1F | -13.5 | -12.7 | -4.4 | -7.2 | 31.3* | -15.9
COc1ccc(C2C3=C(CC(C)(C)CC3=O)Nc3cc4c(cc32)OCO4)cc1 (stereo unspecified) | 16.0 | 5.2 | 5.8 | -2.9 | -24.9 | -2.1
SMILES | VCAM1 TNFa inh | HUVEC tox TNFa | E-sel TNF inh | S1P2 agonist | cytoskel mod | S1P2 blocker
CCCOc1ccc(CSc2nc3ccccc3[nH]2)cc1 | 1.6 | -15.6 | -13.8 | -7.9 | -3.8 | 48.4*
Cn1cc([N+](=O)[O-])c(C(=O)Nc2ccc(-c3nc4ccccc4[nH]3)cc2)n1 | . | . | 22.8 | . | . | .
Clc1cc(Cl)cc(C2=NCCC(c3ccccc3)O2)c1 (stereo unspecified) | . | . | 23.2 | . | . | .
CCOC(=O)c1ccc(-n2c(=S)sc3c(=O)[nH]c(C)nc32)cc1 | 87.0* | -7.8 | -15.5 | -1.3 | 11.5 | -10.6
COc1ccc(C)cc1S(=O)(=O)Nc1cccc(SC)c1 | 51.2* | 6.4 | 17.1 | -2.0 | -19.7 | -5.0
C=CCNC(=O)c1c(Cl)cccc1Cl | -31.5 | . | -17.5 | -5.3 | 46.7* | 15.8
Cc1cc(C)c(C(=O)CSc2nnc(C)c(=O)[nH]2)cc1C | . | . | 21.0 | . | . | .
COc1ccccc1C(=O)Nc1nc(-c2ccc(S(=O)(=O)N3CCOCC3)cc2)cs1 | 8.8 | 4.7 | 10.8 | -7.5 | -6.3 | 77.3*
Cc1onc(-c2c(F)cccc2Cl)c1C(=O)NC(=S)NCc1cccnc1 | . | . | 10.9 | . | . | .
O=C(NCc1ccc(Cl)s1)c1cc(COc2c(F)cccc2F)on1 | . | . | -24.9 | . | . | .
CC(/C=C/c1ccco1)=N\NC(=O)c1cc(C)[nH]n1 | 3.2 | -17.6 | 100.0* | -5.5 | 61.3* | 11.2
COc1ccccc1-n1c(=O)[nH]c2c(C(N)=O)nc(C3CCCCC3)nc21 | 1.1 | -8.2 | 68.5* | -5.8 | 6.9 | -11.2
Cc1cc(SCC(=O)c2cccs2)nc2ccccc12 | . | . | 75.2* | . | . | .
Nc1nnc(N)c2ccccc12 | . | . | -11.1 | . | . | .
CC1=C(C#N)C(Nc2cccc(C)n2)(C(F)(F)F)C(=O)N1 (stereo unspecified) | 90.9* | 81.8* | . | -5.7 | -28.9 | -0.5
COc1cccc2[nH]c3c(N4CCN(Cc5ccc6c(c5)OCO6)CC4)ncnc3c12 | 2.7 | -11.2 | . | -3.0 | 12.2 | 20.3
O=C(CSc1nc2ccccc2c(=O)[nH]1)c1cccs1 | 10.0 | -3.1 | -5.2 | -2.4 | 7.8 | -9.3
O=C(COC(=O)CCSc1ccccc1)NCc1ccccc1Cl | . | . | -21.8 | . | . | .
CCOC(=O)CC(=O)CSc1nc2c(sc(=S)n2-c2ccccc2)c(=O)[nH]1 | -45.2 | -18.5 | . | -5.8 | 3.9 | 10.2
COC(=O)c1sc(N)c(C(=O)OC)c1CSc1nc2sc3c(c2c(=O)n1C)CCC3 | -19.9 | -37.8 | 19.4 | 26.8* | 4.9 | -29.4
COc1ccc2cc(CCNC(=O)C(C)C)c(=O)[nH]c2c1 | . | . | 96.1* | . | . | .
CC(=O)Nc1cc(OC(C)=O)c2nonc2c1OC(C)=O | . | . | 9.2 | 2.2 | -2.8 | 98.2*
O=C(CCN1C(=O)/C(=C\c2ccccc2Cl)SC1=S)N1CCN(c2ccccc2)CC1 | 5.3 | 5.1 | 58.2* | -1.1 | 7.8 | 6.9
COc1nc(C)nc(NC(=O)NS(=O)(=O)c2ccc(C)cc2)n1 | 22.6 | 8.1 | 11.5 | 25.8* | -2.3 | 1.8
O=C(CCn1c2c(c3ccccc31)CCCC2)NNC(=O)c1ccccc1[N+](=O)[O-] | . | . | 80.6* | . | . | .
COc1ccc(CCC(=O)Nc2cc(S(C)(=O)=O)ccc2Cl)cc1 | . | . | -19.9 | . | . | .
